One experiment relates to TAOK1. The settings on record: concentration: 1 μM,replicates: in singlicate; n = 1.
In the case of `CN1CCN(CCCNc2nccc(-c3c(-c4ccc(F)cc4)nn4cc(C(N)=O)ccc34)n2)CC1` [GW622475], the “%Inh” value was 13%.

As for `C[C@@H]1CNc2c(sc3ccc4nc(-c5ccc(O)cc5)ccc4c23)C(=O)N1`, the “%Inh” value stood at 86%.

For the compound `CCn1c(-c2nonc2N)nc2cncc(Br)c21` [SB-738004], the “%Inh” value was determined as 46%.

As for `C[C@@H]1CCN(C(=O)N2CCCC2)C[C@@H]1N(C)c1ncnc2[nH]ccc12`, the “%Inh” value is 0%.

Consider `CS(=O)c1ccc(-c2coc3ccc(-c4n[nH]c(=O)o4)cc23)cc1` (centres unmarked), for which the “%Inh” value is 0%.

With `CCn1c(-c2nonc2N)nc2cncc(CNC3CCNCC3)c21.Cl` [SB-747651], the “%Inh” value is on record as 0%.

For the compound `C[C@@H](Oc1cc(-n2cnc3cc(-c4cnn(C)c4)ccc32)sc1C(N)=O)c1ccccc1Cl` [GSK580432], the “%Inh” value is listed as 0%.

In the case of `CN1CCN(CCNc2nc3cc(Oc4ccc(NC(=O)Nc5cc(C(F)(F)F)ccc5F)cc4)ccc3[nH]2)CC1.Cl.Cl` [GW768504], the “%Inh” value came to 0%.

In the case of `CCNCC(Cc1ccccc1)NC(=O)c1cc(Br)c(-c2ccnc3[nH]ccc23)s1.Cl.Cl` (centres unmarked) [GSK1383280], the “%Inh” value is 54%.

Take `CCCC(=O)Nc1n[nH]c2ncccc12` [SB-601436]: the “%Inh” value turned out to be 2%.

For `COc1cccc(C2=C(Nc3cccc(Cl)c3)C(=O)NC2=O)c1` [SB-341556], the “%Inh” value turned out to be 21%.

In the case of `C[C@@H]1CNc2c(sc3ccc4nc(-c5ccncc5)ccc4c23)C(=O)N1`, the “%Inh” value turned out to be 75%.

Consider `CC(=O)c1c(-c2ccncc2)[nH]c(-c2ccncc2)c1C` [GW493036], for which the “%Inh” value stood at 63%.

`CCN1CCN(CCCC(=O)Nc2n[nH]c3nc(-c4ccc(O)cc4)c(Br)cc23)CC1` [SB-731579]: the “%Inh” value was 53%.

Consider `O=c1[nH]cc(-c2ccc(O)cc2)c2sc(-c3ccncc3)cc12` [GSK1033723], for which the “%Inh” value is reported as 14%.

Take `Nc1nccc(-c2ccc3c(N)n[nH]c3c2)n1` [GSK1034945]: the “%Inh” value is reported as 62%.

Take `COC(=O)c1cccc(NC(=O)NC2CCN(c3ccnc(NCc4ccc(F)cc4)n3)CC2)c1` [GSK1379860]: the “%Inh” value came out at 0%.

Regarding `COc1cc2nccc(Nc3ccc(Oc4ccccc4)cc3)c2cc1OC.Cl` [GI261656], the “%Inh” value was determined as 0%.

With `Cn1ccc2ncnc(Oc3ccc(NC(=O)Nc4cccc(C(F)(F)F)c4)c(Cl)c3)c21`, the “%Inh” value is listed as 0%.

With `CNC(=O)c1ccccc1Nc1nc(Nc2cccc(CS(C)(=O)=O)c2)ncc1C.O=CO` [GSK1520489], the “%Inh” value is listed as 72%.

Consider `Cc1cccc2c(-c3ccncc3)c(-c3ccc(F)cc3)nn12.Cl` [GW461487], for which the “%Inh” value turned out to be 1%.

Regarding `Cc1nnc(-c2ccc3occ(-c4ccc(S(C)=O)cc4)c3n2)o1` (centres unmarked), the “%Inh” value is given as 0%.

For the compound `OCCn1cc(-c2cnc3nnn(Cc4ccc5ncccc5c4)c3n2)cn1`, the “%Inh” value is given as 0%.

For `COC(=O)c1cccc(NC(=O)NC2CCN(c3ccnc(Nc4cc(OC)c(OC)c(OC)c4)n3)C2)c1` (centres unmarked) [GSK1379767], the “%Inh” value is 0%.

With `O=C(Nc1cccc(C(F)(F)F)c1)c1cccc(Oc2ccc3nccn3n2)c1`, the “%Inh” value came to 4%.

In the case of `Cc1cccc(-c2nc(Nc3ccncc3)c3sccc3n2)n1` [GW869641], the “%Inh” value came to 45%.

For `COc1cc2ncn(-c3cc(OCC4CCCCC4)c(C(N)=O)s3)c2cc1OC` [GSK204559], the “%Inh” value was 0%.

Consider `Cn1cc(-c2cccc3c(N)c(C(N)=O)nnc23)cn1`, for which the “%Inh” value was found to be 25%.

As to `NC(=O)Nc1sc(-c2ccc(F)cc2)cc1C(N)=O` [GW789449], the “%Inh” value was found to be 61%.

As to `c1ccc(Oc2ccc(Nc3ccnc4ccc(-c5ccccn5)cc34)cc2)cc1` [GW407034], the “%Inh” value was determined as 0%.

With `Cn1ccc2ncnc(Oc3ccc(NC(=O)Nc4cnn(C(C)(C)C)c4)c(Cl)c3)c21`, the “%Inh” value was found to be 0%.

As to `Cc1ccc(Nc2ccnc(Nc3ccc4c(c3)CS(=O)(=O)C4)n2)cc1O.Cl` [GW579362], the “%Inh” value amounted to 81%.

As to `Cc1ccc(C(=O)Nc2ccc(Oc3ccc4nc(NC(=O)C5CC5)cn4c3)c(F)c2)c(=O)n1-c1ccccc1`, the “%Inh” value stood at 0%.

Regarding `CC(C(=O)NC1CCN(c2ccnc(Nc3ccc(F)cc3)n2)C1)c1ccc(Cl)cc1` (centres unmarked) [GSK1379713], the “%Inh” value was 0%.

`COC(=O)Nc1nc2cc(Oc3ccc(NC(=O)Nc4cc(C(F)(F)F)ccc4Cl)cc3)ccc2[nH]1.Cl` [GW697465]: the “%Inh” value worked out at 0%.

Turning to `CCOC(=O)N1CCC(n2cnc(-c3ccc(F)cc3)c2-c2ccnc(N)n2)CC1` [SB-219952], the “%Inh” value is 0%.

Regarding `Cn1ccc2ncnc(Oc3ccc(NC(=O)Nc4cc(C(C)(C)C)on4)c(Cl)c3)c21`, the “%Inh” value is recorded as 0%.

Another experiment relates to TAOK2. The following applies: concentration: 1 μM,replicates: in singlicate; n = 1.
Regarding `CN1CCN(CCCNc2nccc(-c3c(-c4ccc(F)cc4)nn4cc(C(N)=O)ccc34)n2)CC1` [GW622475], the “%Inh” value came out at 0%.

On to `C[C@@H]1CNc2c(sc3ccc4nc(-c5ccc(O)cc5)ccc4c23)C(=O)N1`, for which the “%Inh” value came out at 0%.

Consider `CCn1c(-c2nonc2N)nc2cncc(Br)c21` [SB-738004], for which the “%Inh” value is 1%.

As to `C[C@@H]1CCN(C(=O)N2CCCC2)C[C@@H]1N(C)c1ncnc2[nH]ccc12`, the “%Inh” value is listed as 0%.

As for `CS(=O)c1ccc(-c2coc3ccc(-c4n[nH]c(=O)o4)cc23)cc1` (centres unmarked), the “%Inh” value was found to be 3%.

For the compound `CCn1c(-c2nonc2N)nc2cncc(CNC3CCNCC3)c21.Cl` [SB-747651], the “%Inh” value is on record as 1%.

In the case of `C[C@@H](Oc1cc(-n2cnc3cc(-c4cnn(C)c4)ccc32)sc1C(N)=O)c1ccccc1Cl` [GSK580432], the “%Inh” value was found to be 0%.

On to `CN1CCN(CCNc2nc3cc(Oc4ccc(NC(=O)Nc5cc(C(F)(F)F)ccc5F)cc4)ccc3[nH]2)CC1.Cl.Cl` [GW768504], for which the “%Inh” value stood at 38%.

Take `CCNCC(Cc1ccccc1)NC(=O)c1cc(Br)c(-c2ccnc3[nH]ccc23)s1.Cl.Cl` (centres unmarked) [GSK1383280]: the “%Inh” value stood at 0%.

As for `CCCC(=O)Nc1n[nH]c2ncccc12` [SB-601436], the “%Inh” value is recorded as 3%.

Take `COc1cccc(C2=C(Nc3cccc(Cl)c3)C(=O)NC2=O)c1` [SB-341556]: the “%Inh” value came out at 0%.

Consider `C[C@@H]1CNc2c(sc3ccc4nc(-c5ccncc5)ccc4c23)C(=O)N1`, for which the “%Inh” value was found to be 0%.

As for `CC(=O)c1c(-c2ccncc2)[nH]c(-c2ccncc2)c1C` [GW493036], the “%Inh” value amounted to 0%.

In the case of `CCN1CCN(CCCC(=O)Nc2n[nH]c3nc(-c4ccc(O)cc4)c(Br)cc23)CC1` [SB-731579], the “%Inh” value came to 65%.

`O=c1[nH]cc(-c2ccc(O)cc2)c2sc(-c3ccncc3)cc12` [GSK1033723]: the “%Inh” value is given as 0%.

On to `Nc1nccc(-c2ccc3c(N)n[nH]c3c2)n1` [GSK1034945], for which the “%Inh” value came out at 0%.

Take `COC(=O)c1cccc(NC(=O)NC2CCN(c3ccnc(NCc4ccc(F)cc4)n3)CC2)c1` [GSK1379860]: the “%Inh” value was 0%.

For the compound `COc1cc2nccc(Nc3ccc(Oc4ccccc4)cc3)c2cc1OC.Cl` [GI261656], the “%Inh” value turned out to be 0%.

Take `Cn1ccc2ncnc(Oc3ccc(NC(=O)Nc4cccc(C(F)(F)F)c4)c(Cl)c3)c21`: the “%Inh” value is given as 23%.

On to `CNC(=O)c1ccccc1Nc1nc(Nc2cccc(CS(C)(=O)=O)c2)ncc1C.O=CO` [GSK1520489], for which the “%Inh” value was determined as 15%.

Regarding `Cc1cccc2c(-c3ccncc3)c(-c3ccc(F)cc3)nn12.Cl` [GW461487], the “%Inh” value amounted to 0%.

For `Cc1nnc(-c2ccc3occ(-c4ccc(S(C)=O)cc4)c3n2)o1` (centres unmarked), the “%Inh” value amounted to 0%.

As to `OCCn1cc(-c2cnc3nnn(Cc4ccc5ncccc5c4)c3n2)cn1`, the “%Inh” value is given as 0%.

In the case of `COC(=O)c1cccc(NC(=O)NC2CCN(c3ccnc(Nc4cc(OC)c(OC)c(OC)c4)n3)C2)c1` (centres unmarked) [GSK1379767], the “%Inh” value stood at 0%.

On to `O=C(Nc1cccc(C(F)(F)F)c1)c1cccc(Oc2ccc3nccn3n2)c1`, for which the “%Inh” value is on record as 9%.

For the compound `Cc1cccc(-c2nc(Nc3ccncc3)c3sccc3n2)n1` [GW869641], the “%Inh” value stood at 7%.

For `COc1cc2ncn(-c3cc(OCC4CCCCC4)c(C(N)=O)s3)c2cc1OC` [GSK204559], the “%Inh” value was determined as 0%.

In the case of `Cn1cc(-c2cccc3c(N)c(C(N)=O)nnc23)cn1`, the “%Inh” value worked out at 29%.

On to `NC(=O)Nc1sc(-c2ccc(F)cc2)cc1C(N)=O` [GW789449], for which the “%Inh” value was 41%.

As to `c1ccc(Oc2ccc(Nc3ccnc4ccc(-c5ccccn5)cc34)cc2)cc1` [GW407034], the “%Inh” value amounted to 24%.

With `Cn1ccc2ncnc(Oc3ccc(NC(=O)Nc4cnn(C(C)(C)C)c4)c(Cl)c3)c21`, the “%Inh” value was determined as 15%.

For `Cc1ccc(Nc2ccnc(Nc3ccc4c(c3)CS(=O)(=O)C4)n2)cc1O.Cl` [GW579362], the “%Inh” value came out at 30%.

Turning to `Cc1ccc(C(=O)Nc2ccc(Oc3ccc4nc(NC(=O)C5CC5)cn4c3)c(F)c2)c(=O)n1-c1ccccc1`, the “%Inh” value stood at 0%.

As for `CC(C(=O)NC1CCN(c2ccnc(Nc3ccc(F)cc3)n2)C1)c1ccc(Cl)cc1` (centres unmarked) [GSK1379713], the “%Inh” value worked out at 0%.

Turning to `COC(=O)Nc1nc2cc(Oc3ccc(NC(=O)Nc4cc(C(F)(F)F)ccc4Cl)cc3)ccc2[nH]1.Cl` [GW697465], the “%Inh” value came to 0%.

On to `CCOC(=O)N1CCC(n2cnc(-c3ccc(F)cc3)c2-c2ccnc(N)n2)CC1` [SB-219952], for which the “%Inh” value is listed as 3%.

As for `Cn1ccc2ncnc(Oc3ccc(NC(=O)Nc4cc(C(C)(C)C)on4)c(Cl)c3)c21`, the “%Inh” value is listed as 0%.
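Also: KINOMEscan kinase panel screen.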
